Structures are written as SMILES. About 83,000 compounds went through this panel and 20% of them were active in at least one assay; those are over-represented in the sample as a whole.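 Single-dose data. Exposure time 48 hours. Values below 10 considered active.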 The source made the active and inactive calls.

The first assay concerns MCF7 breast. Kind of assay: NCI-60 one-dose screen, 48 h (100 = growth as untreated, 0 = no growth, -100 = all killed). Particulars: 10 µM unless noted.
For `COc1cc(-c2nc3cc(Cl)c(Cl)cc3[nH]2)ccc1OCC(=O)N=Nc1c(O)[nH]c2ccc([N+](=O)[O-])cc12`, the growth is 74% (inactive). For the molecule `CCOC(=O)c1cc2c(=O)oc3ccccc3c2oc1=O`, the growth is 99.8% (inactive). Consider `c1cc2[nH]ncc2cc1-c1nc2ccc3[nH]ncc3c2c2c1CCCC2`, for which the growth was 21.7% (inactive). The same measure, in the same setting: for `Cc1cccc2c1NC(=O)C2(c1ccc(O)cc1)c1ccc(O)cc1` the value was 1.54% (active).

`CCOC(=O)C(=Cc1cccc(Cl)c1)C(=O)OCC`: the growth is 8.93% (active).

Another assay has as its system HCT-116 colon. The assay is described as above. To be noted: 10 µM unless noted.
For `O=C(Cn1c(-c2ccc([N+](=O)[O-])cc2)nc2ccccc21)NNC(=O)c1cccnc1`, the growth was 82.1% (inactive). Same read-out and setting: for `O=C(Cn1cc(CN2C(=O)c3ccccc3S2(=O)=O)nn1)Nc1nc2ccccc2s1` the value was 88% (inactive). On to `CCN1CC(=O)N(/N=C2\C(=O)Nc3ccccc32)C1=S`, for which the growth is 94.9% (inactive). Consider `O=C1NCCC12CCN(c1c(Cl)cncc1-c1ccc(O)cc1)CC2`, for which the growth was 97.3% (inactive). The same measure, in the same setting: for `COP(=O)(OC)C(C)(C)CC(=O)CC(C#N)(C#N)C(C#N)C#N` the value was 92.4% (inactive). Same read-out and setting: for `COc1ccc(-c2nc3c(c(-c4ccccc4)nn3-c3ccccc3)c(-c3ccc(N4CCN(C)CC4)cc3)c2C#N)cc1` the value was 81.4% (inactive).

For `C#Cc1cccc(Nc2ncnc3ccc(-c4cncc(NS(C)(=O)=O)c4)cc23)c1`, the growth was 11% (inactive). Same read-out and setting: for `Cc1ccc(Sc2nnc(/N=C3\C(=O)Nc4ccccc43)s2)cc1` the value was 104% (inactive).

Take `CN(C)c1ccc(/C=C/C(=O)c2ccc(-n3cc(CN4CCN(c5cc6c(cc5F)c(=O)c(C(=O)O)cn6C5CC5)CC4)nn3)cc2)cc1`: the growth is -10.3% (active). Turning to `CCOC(=O)CSc1ncnc2c1c(-c1ccccc1)c(-c1ccccc1)n2-c1ccc(C)cc1`, the growth is 53.5% (inactive).

For `O=C(CCCCCCN1CC(=O)N2[C@H](c3cc(Br)cs3)c3[nH]c4ccccc4c3C[C@H]2C1=O)NO`, the growth was 13% (inactive).

In the case of `Cn1c(O)c(C=NCCN=Cc2c(O)n(C)c(=O)n(C)c2=O)c(=O)n(C)c1=O`, the growth is 81.1% (inactive). On the same count and under the same terms, for `C/C(Nc1ccc(Cl)c(Cl)c1)=C1\CCOC1=O` the value was 80.7% (inactive); for `C=C1C(=O)O[C@H]2[C@H]1CC/C(COC(=O)CCSCCC(=O)OC/C1=C/CC[C@@]3(C)O[C@H]3[C@H]3OC(=O)C(=C)[C@@H]3CC1)=C\CC[C@@]1(C)O[C@@H]21`, -60.2% (active); for `Cc1ccc(/C=N/Nc2nc(Nc3ccccc3)nc(-n3nc(C)cc3C)n2)cc1`, 27.6% (inactive).

Consider `O=C(CCc1nnc(Cn2cnc3nc[nH]c3c2=O)o1)c1nc2ncccc2[nH]1`, for which the growth was 97.3% (inactive). On the same count and under the same terms, for `O=C1NC(=O)c2c1c1c3ccccc3ccc1c1[nH]c3ccc(Br)cc3c21` the value was 7.95% (active). On the same count and under the same terms, next, `Nc1nc(=S)c2ncn(C3OC(COP(=O)(O)O)C(O)C3O)c2[nH]1` (stereo not given): 22.9% (inactive). Regarding `CC12CCC3c4ccccc4CCC3(CO1)C2` (stereo not given), the growth was 117% (inactive). On the same count and under the same terms, for `O=Cc1ccc([N+](=O)[O-])s1` the value was 46.4% (inactive); for `CC(C)c1ccc(COCc2cc(CN3CCCC3)c(O)c3ncccc23)cc1`, 5.58% (active); for `COCCNC(=O)c1ccc(-c2nc3ccc4[nH]ncc4c3c3c2CCCC3)cc1`, 13% (inactive). The same measure, in the same setting: for `C/C(=N/O)c1ccc(F)cc1` the value was 51.9% (inactive); for `COc1ccc2nc(NC(=O)CSc3nnc4n3S(=O)(=O)c3ccccc3N4C)sc2c1`, 97.1% (inactive). Still for that read-out and setting: next, `CN(Cc1ccc(C(F)(F)F)cc1)CC(O)C(=O)Nc1ccc(Cl)cc1` (stereo not given): -94.3% (active); `Cc1ccc2c3c(c(=O)[nH]c2c1)C1(C(C#N)=C(N)O3)c2cc(Br)ccc2-c2ccc(Br)cc21`: 10% (inactive); `CC1(C)CC[C@]2(c3nnc(-c4ccncc4)o3)CC[C@H]3C(=CC[C@H]4[C@@]3(C)CC[C@H]3C(C)(C)C(=O)CC[C@]43C)[C@@H]2C1`: 29% (inactive). For `C=C(C)[C@@H]1CC[C@]2(C(=O)N3CCN(C)CC3)CC[C@]3(C)[C@H](CC[C@@H]4[C@@]5(C)CC(=C/c6ccncc6)/C(=N/O)C(C)(C)[C@@H]5CC[C@]43C)[C@@H]12`, the growth was 56.1% (inactive).

Turning to `Oc1ccc(CCn2c(O)c(/C=C3\CN=c4ccccc4=N3)sc2=S)cc1`, the growth was 55.8% (inactive). Still for that read-out and setting: next, `CCNC(=O)c1[nH]cc(-c2ccccc2)c1-c1cc(OC)c2c(c1OC)OCO2`: 90.7% (inactive); `C[C@]12C=CC(=O)C=C1CCC1C2[C@@H](O)C[C@@]2(C)C1CC[C@]2(O)C(=O)COC(=O)CCC(=O)O` (stereo not given in full): 107% (inactive).

Consider `C=CCc1c(O)c(C(=O)/C=C/c2ccc(Cl)cc2)c(OC)c2ccoc12`, for which the growth was 17.2% (inactive). On the same count and under the same terms, for `COc1cc(-n2cc(-c3cc(O)c(C/C=C(\C)CCC=C(C)C)c(O)c3)nn2)cc2c1O[C@]1(C)CC[C@@H](O)C(C)(C)[C@H]1C2` the value was 8.36% (active). On the same count and under the same terms, for `O=C(CSc1nc2ccc([N+](=O)[O-])cc2[nH]1)Nc1cccc(C(F)(F)F)c1` the value was 12.8% (inactive); for `COc1ccc(C(=O)Nc2ncc(Cc3ccc(F)cc3)s2)cc1`, 13.1% (inactive); for `COc1cc(-c2nc3cc(Cl)c(Cl)cc3[nH]2)ccc1OCC(=O)N=Nc1c(O)[nH]c2ccc([N+](=O)[O-])cc12`, 42.6% (inactive). In the case of `CCOC(=O)c1cc2c(=O)oc3ccccc3c2oc1=O`, the growth was 109% (inactive). Same read-out and setting: next, `c1cc2[nH]ncc2cc1-c1nc2ccc3[nH]ncc3c2c2c1CCCC2`: 0.11% (active); `Cc1cccc2c1NC(=O)C2(c1ccc(O)cc1)c1ccc(O)cc1`: 68.7% (inactive).

Consider `CCOC(=O)C(=Cc1cccc(Cl)c1)C(=O)OCC`, for which the growth is -47.5% (active).

For the origin of these results see PubChem BioAssay (NCI).
